# Inconclusive results are not listed. Where a call stands in place of a potency, no number is given. Unmarked numbers belong to inactive results. Activity calls are given as the source filed them. The call rests on the fitted dose curve; in most records, active means well fitted inhibition curve with a large enough effect; inconclusive means small, poorly fitted or top-dose-only effect; inactive means flat fitted curve, though single readings scatter.
# Molecular target: Phospholipid hydroperoxide glutathione peroxidase GPX4 (Homo sapiens) (UniProt P36969)
# Sequence (P36969 whole entry, looked up): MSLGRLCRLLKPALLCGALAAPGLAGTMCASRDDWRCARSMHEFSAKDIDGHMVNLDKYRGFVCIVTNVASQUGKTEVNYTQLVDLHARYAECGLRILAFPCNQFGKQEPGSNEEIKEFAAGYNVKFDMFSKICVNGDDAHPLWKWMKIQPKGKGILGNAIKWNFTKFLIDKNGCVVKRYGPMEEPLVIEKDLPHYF
# Test: Primary qHTS Assay for Inhibitors of Recombinant Selenoprotein Glutathione Peroxidase 4 (GPX4) (AID 1845192); further: nearly all actives have a fitted effect of over 65% in size
# Conditions: recombinant GPX4, GR-coupled NADPH fluorescence, 15 min; series mostly up to 50 µM; activity change, negative = inhibition: at the top concentration
# Source text: Assay Provider: Elias S.J. Arner MD PhD.
# Department of Medical Biochemistry and Biophysics
# Karolinska Institutet, Solna, Stockholm, Sweden
# Selenoprotein glutathione peroxidases (GPX), like the ubiquitously expressed GPX1 and the ferroptosis modulator GPX4, enact their antioxidant activities by reducing hydroperoxides using glutathione. […] GPX1 and GPX4 inhibitors have thus shown promise as anti-cancer agents. Existing inhibitors are often promiscuous, or modulate GPX activity only indirectly, so novel direct inhibitors identified through screening against GPX1 and GPX4 could be valuable. Here, we developed optimized glutathione reductase (GR)-coupled GPX assays for the biochemical high-throughput screen (HTS) of almost 12,000 compounds with known mechanisms of action. Initial hits were triaged using a GR counter-screen, assessed for isoform specificity using a separate GPX2 assay, and were assessed for general selenocysteine-targeting activity using a thioredoxin reductase (TXNRD1) assay. With this suite of assays, we identified novel GPX1/GPX2- and GPX4-specific inhibitors and can here present a validated pipeline for future discovery research for selenoprotein-targeting agents.
# SEQUENCE No. (e.g., 1, 2, 3, etc.); […] (e.g., Cells, Incubation, Reagent, etc.); VALUE; DESCRIPTION.
# 1; Reagent 1; 3 uL; 333.33 nM GPx4 enzyme or no enzyme control in 1536-well, black, solid Greiner assay plate.
# 2; Compound; 25 nL; Kalypsis pin tool (Wako USA) equipped with a 1536-well pin head.
# 3; Incubation; 30 min; room temperature.
# 4; Reagent 2; 1 uL; 500 nM GR, 5 mM GSH, 2.5 mM NADPH solution
# 5; Reagent 3; 1 uL; 2.5 mM CHP in 50% EtOH.
# 6; Detection; Fluorescence; ViewLux microplate reader, excitation 340 nm and emission 450 nm.
# 7; Incubation; 15 min; room temperature.
# 8; Detection; Fluorescence; ViewLux microplate reader, excitation 340 nm and emission 450 nm.
# NOTES (numbers refer to Sequence numbers above)
# 1. 3 µL of 333.33 nM GPX4 and 0.016% BSA in assay buffer (50 mM Tris-HCl, 2 mM EDTA (pH 7.5), 150 mM NaCl) was added to columns 3-48 of 1536-well plates using a BioRAPTR Flying Reagent Dispenser (Let's Go Robotics (LGR), Carlsbad, CA). A no-enzyme control (0.01% BSA in TES assay buffer) was added to columns 1-2.
# 2. 25 nL, library and DMSO controls were added to each well with a pin tool (Kalypsys).
# 3. The assay plates were incubated for 30 minutes at room temperature.
# 4. 1 µL of master mix (500 nM glutathione reductase (GR), 5 mM reduced glutathione (GSH), 2.5 mM NADPH in assay buffer) was added.
# 5. 1 µL of cumene hydroperoxide (CHP) ([2.5 mM] in 50% EtOH) was then added within 5 minutes to initiate the reaction. Final concentrations were: 200 nM GPX4, 1 mM GSH, 0.5 mM CHP, 0.5 mM NADPH, 100 nM GR, 0.01% BSA.
# 6. Initial fluorescence readout (t=0) at 340/450 nm was measured using a ViewLux multimodal detector (PerkinElmer, Waltham, MA).
# 8. Endpoint fluorescence readout (t=15) at 340/450 nm was measured 15 min after room temperature incubation.
SMILES,outcome,Potency,"activity change, negative = inhibition"
COc1cccc(N(C)C(=S)Oc2ccc3c(c2)CCCC3)n1,inactive,,
CN(Cc1cc(Br)cc(Br)c1N)C1CCCCC1,,inactive,
C[C@]12C=CC(=O)C=C1CC[C@@H]1[C@@H]2C(=O)C[C@@]2(C)[C@H]1CC[C@]2(O)C(=O)CO,,inactive,
COC(=O)Nc1nc2ccc(C(=O)c3ccccc3)cc2[nH]1,,inactive,
C[C@@H](CN1CC(=O)NC(=O)C1)N1CC(=O)NC(=O)C1,,inactive,
NNC(=O)c1ccncc1,,inactive,
CNNCc1ccc(C(=O)NC(C)C)cc1,,inactive,
CN(C)CCc1c[nH]c2ccc(C[C@H]3COC(=O)N3)cc12,,inactive,
CCN(C)C(=O)Oc1cccc([C@H](C)N(C)C)c1,inactive,,
O=S(=O)(c1cccc2cnccc12)N1CCCNCC1,,inactive,
CCC(C)(C)c1ccc(CC(C)CN2C[C@@H](C)O[C@@H](C)C2)cc1 (stereo not given in full),inactive,,
CC(N)C12CC3CC(CC(C3)C1)C2 (stereo not given),,inactive,
CCC(=O)O[C@]1(C(=O)CCl)[C@@H](C)C[C@H]2[C@@H]3CCC4=CC(=O)C=C[C@]4(C)[C@@]3(F)[C@@H](O)C[C@@]21C,,inactive,
Cc1ncc([N+](=O)[O-])n1CCO,,,-20.4%
O=S(=O)(O)CCS,,inactive,
Cn1c(=O)c2c(ncn2CC(O)CO)n(C)c1=O (stereo not given),,inactive,
C[C@@H](NCCCc1cccc(C(F)(F)F)c1)c1cccc2ccccc12,,inactive,
CNS(=O)(=O)CCc1ccc2[nH]cc(C3CCN(C)CC3)c2c1,,inactive,
Nc1[nH]c(=O)ncc1F,,inactive,
CNCC[C@H](Oc1cccc2ccccc12)c1cccs1,,,-5.83%

SMILES,outcome,Potency,"activity change, negative = inhibition"
NS(=O)(=O)c1cc2c(cc1Cl)NC(C(Cl)Cl)NS2(=O)=O (stereo not given),,inactive,
O=C(NCC1CN(c2ccc(N3CCOCC3=O)cc2)C(=O)O1)c1ccc(Cl)s1 (stereo not given),,inactive,
CCCCS(=N)(=O)CCC(N)C(=O)O (stereo not given),,inactive,
CC[C@H](NC(C)C)[C@H](O)c1ccc(O)c2[nH]c(=O)ccc12,,inactive,
CCOC(=O)c1ccc(OC(=O)CCCCCN=C(N)N)cc1,,inactive,
COc1ccc(-c2ccc3cc(C(=O)O)ccc3c2)cc1C12CC3CC(CC(C3)C1)C2,,inactive,
CC(C)NCC(O)c1ccc(NS(C)(=O)=O)cc1 (stereo not given),,inactive,
O=C(O)c1ccc(-n2nc(-c3ccccc3O)nc2-c2ccccc2O)cc1,,inactive,
Nc1nc(N)c2nc(CNc3ccc(C(=O)NC(CCC(=O)O)C(=O)O)cc3)cnc2n1 (stereo not given),,inactive,
Cc1nnc(NS(=O)(=O)c2ccc(N)cc2)s1,,inactive,
COc1cc2c(Nc3ccc(Br)cc3F)ncnc2cc1OCC1CCN(C)CC1,,inactive,
Nc1ccc(S(=O)(=O)Nc2ccccn2)cc1,,,-3.66%
CN(C)CCc1c[nH]c2ccc(CS(=O)(=O)N3CCCC3)cc12,,inactive,
COc1ccc2c(c1)c(CC(=O)OCC(=O)O)c(C)n2C(=O)c1ccc(Cl)cc1,,,3.74%
CCCN[C@H]1CCc2nc(N)sc2C1,,inactive,
COCCCOc1cc(C[C@@H](C[C@H](N)[C@@H](O)C[C@H](C(=O)NCC(C)(C)C(N)=O)C(C)C)C(C)C)ccc1OC,,inactive,
NCCCC(O)(P(=O)(O)O)P(=O)(O)O,,inactive,
O=C(O)CCn1c2c(c3ccccc31)C[C@H](NS(=O)(=O)c1ccc(F)cc1)CC2,,inactive,
CNS(=O)(=O)Cc1ccc2[nH]cc(CCN(C)C)c2c1,inactive,,
CCN[C@H]1C[C@H](C)S(=O)(=O)c2sc(S(N)(=O)=O)cc21,,inactive,
